Records with an inconclusive call do not appear. The source made the active and inactive calls.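 The calls were made as follows, unless noted: active = normalized viability below 100% at a tested concentration; inactive = the rest.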
Key:
[1] = P. berghei load reduction in hepatocytes – cell-based, HepG2, luciferase luminescence, HepG2 viability, primary screen (AID 624349; in the data active = parasite load remaining mostly below about 12%, no sharp cut-off; inactive = mostly above about 10%;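 also: 100% = mean of DMSO negative control wells on the same plate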); conditions: P. berghei liver stage in HepG2, luciferase luminescence, concentration not given here; parasite load remaining: stronger effect = lower value; viability: measured here: HepG2 viability without parasites
[2] = viability loss in pontine glioma line – cell-based, SU-DIPG-XVII, MIPE5.0, CellTiter-Glo, qHTS, dose response (AID 1347060; cut-off not given, nearly all actives have AC50 up to about 26 µM;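 as to AC50: cells exposed to compound for 48 hours before viability readout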); conditions: CellTiter-Glo ATP luminescence
[3] = viability loss in pontine glioma line – cell-based, SU-DIPG-IV, MIPE4.0, CellTiter-Glo, qHTS, dose response (AID 1347063; cut-off not given, nearly all actives have AC50 up to about 30 µM;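 also: compound exposure lasted 48 hours before the viability readout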); conditions: CellTiter-Glo ATP luminescence
[4] = viability loss in pontine glioma line – cell-based, SU-DIPG-XIII, MIPE5.0, CellTiter-Glo, qHTS, dose response (AID 1347064; cut-off not given, nearly all actives have AC50 up to about 23 µM;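 also: cells exposed to compound for 48 hours before the viability read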); conditions: CellTiter-Glo ATP luminescence
[5] = viability loss in pontine glioma line – cell-based, SU-DIPG-XXV, MIPE5.0, CellTiter-Glo, qHTS, dose response (AID 1347065; cut-off not given, nearly all actives have AC50 up to about 26 µM;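 also: cells exposed to compound for 48 hours before ATP readout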); conditions: CellTiter-Glo ATP luminescence
[6] = JHH-DIPG-1 glioma cell viability, MIPE5.0 library, CellTiter-Glo luminescence, qHTS (AID 1347067; cut-off not given, nearly all actives have AC50 up to about 26 µM;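 also: cells exposed to compound for 48 hours before readout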); conditions: JHH-DIPG-1 glioma viability, CellTiter-Glo ATP luminescence
[7] = growth inhibition of DIPG cells – cell-based, MIPE5.0 library, qHTS (AID 1347068; cut-off not given, nearly all actives have IC50 up to about 30 µM;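 as to IC50: cells exposed to compound for 48 hours before viability readout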); conditions: SU-DIPG-XXV viability
[8] = viability loss with induced miR-34 in A549 – imaging, A549 dox-inducible miR-34, nuclei and caspase counts, primary screen (AID 1347080;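 active = compounds whose cell count with miR-34 switched on is under 0.7 times the count with it off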); conditions: A549 miR-34 inducible, Hoechst nuclei count, 48 h
[9] = compounds altering HSF1 focus formation in cells – imaging, Selleck Cancer Library (AID 1347162; in the data active = plate-normalised HSF1 focus index below about 0.46); conditions: human cells, HSF1 nuclear foci imaging, at 10 µM; SSMD: measured here: HSF1 foci SSMD mean; cell count: measured here: cell number; plate-normalised HSF1 focus index: stronger effect = lower value
[10] = MELAS cybrid and Rieske KO viability enhancers – cell-based, MELAS cybrids, Rieske KO mouse fibroblasts, CellTiter-Glo, primary screen (AID 1508586;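 active = mean z-score across replicates of 1.96 or higher in either the MELAS or the Rieske mutant cell line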;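 also: z relative to plate mean and SD of compound and empty wells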); conditions: low glucose
[11] = drug combination growth inhibition, ovarian cancer – cell-based, oncology-focused library, rucaparib conditional, profiling panel (AID 1508598); conditions: patient-derived ovarian cancer cells, CellTiter-Glo viability, 144 h, stronger effect = lower value
[12] = growth inhibition of DIPG cells – cell-based, MIPE4.0 library, CellTiter-Glo luminescence, qHTS (AID 1347066; cut-off not given, nearly all actives have AC50 up to about 30 µM;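 also: cells exposed to compound for 48 hours before readout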); conditions: SU-DIPG-VI viability, CellTiter-Glo ATP luminescence
[13] = viability loss in pontine glioma line – cell-based, JHH-DIPG-1, MIPE4.0, CellTiter-Glo, qHTS, dose response (AID 1347062; cut-off not given, nearly all actives have AC50 up to about 27 µM;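 as to AC50: cells exposed to compound for two days before readout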); conditions: JHH-DIPG-1 viability, CellTiter-Glo ATP luminescence
[14] = stronger effect = lower value, cell number ratio, induced over uninduced
[15] = measured here: relative caspase fold change +Dox/-Dox
[16] = measured here: total cells with miR-34 induction, stronger effect = lower value
[17] = measured here: total cells without miR-34 induction
[18] = MELAS cybrid survival, CellTiter-Glo 48 h, stronger effect = higher value
[19] = Rieske KO mouse fibroblast survival, CellTiter-Glo 72 h
[20] = at 0.000305 µM, OCI-C5x cells, with rucaparib 10 µM, 100% = cells with rucaparib alone
[21] = at 0.000305 µM, OCI-C5x cells, without rucaparib
[22] = at 0.000305 µM, OCI-P5x cells, with rucaparib 20 µM, 100% = cells with rucaparib alone
[23] = at 0.000305 µM, OCI-P5x cells, without rucaparib
[24] = at 0.00122 µM, OCI-C5x cells, with rucaparib 10 µM, 100% = cells with rucaparib alone
[25] = at 0.00122 µM, OCI-C5x cells, without rucaparib
[26] = at 0.00122 µM, OCI-P5x cells, with rucaparib 20 µM, 100% = cells with rucaparib alone
[27] = at 0.00122 µM, OCI-P5x cells, without rucaparib
[28] = at 0.00488 µM, OCI-C5x cells, with rucaparib 10 µM, 100% = cells with rucaparib alone
[29] = at 0.00488 µM, OCI-C5x cells, without rucaparib
[30] = at 0.00488 µM, OCI-P5x cells, with rucaparib 20 µM, 100% = cells with rucaparib alone
[31] = at 0.00488 µM, OCI-P5x cells, without rucaparib
[32] = at 0.0195 µM, OCI-C5x cells, with rucaparib 10 µM, 100% = cells with rucaparib alone
[33] = at 0.0195 µM, OCI-C5x cells, without rucaparib
[34] = at 0.0195 µM, OCI-P5x cells, with rucaparib 20 µM, 100% = cells with rucaparib alone
[35] = at 0.0195 µM, OCI-P5x cells, without rucaparib
[36] = at 0.0781 µM, OCI-C5x cells, with rucaparib 10 µM, 100% = cells with rucaparib alone
[37] = at 0.0781 µM, OCI-C5x cells, without rucaparib
[38] = at 0.0781 µM, OCI-P5x cells, with rucaparib 20 µM, 100% = cells with rucaparib alone
[39] = at 0.0781 µM, OCI-P5x cells, without rucaparib
[40] = at 0.313 µM, OCI-C5x cells, with rucaparib 10 µM, 100% = cells with rucaparib alone
[41] = at 0.313 µM, OCI-C5x cells, without rucaparib
[42] = at 0.313 µM, OCI-P5x cells, with rucaparib 20 µM, 100% = cells with rucaparib alone
[43] = at 0.313 µM, OCI-P5x cells, without rucaparib
[44] = at 1.25 µM, OCI-C5x cells, with rucaparib 10 µM, 100% = cells with rucaparib alone
[45] = at 1.25 µM, OCI-C5x cells, without rucaparib
[46] = at 1.25 µM, OCI-P5x cells, with rucaparib 20 µM, 100% = cells with rucaparib alone
[47] = at 1.25 µM, OCI-P5x cells, without rucaparib
[48] = at 5 µM, OCI-C5x cells, with rucaparib 10 µM, 100% = cells with rucaparib alone
[49] = at 5 µM, OCI-C5x cells, without rucaparib
[50] = at 5 µM, OCI-P5x cells, with rucaparib 20 µM, 100% = cells with rucaparib alone
[51] = at 5 µM, OCI-P5x cells, without rucaparib

COc1cc2nccc(Oc3ccc(NC(=O)Nc4cc(C)on4)c(Cl)c3)c2cc1OC
0.722: fold change [8, 15]
0.933: z-score [10, 19]
active: AC50 [2] 8.33 µM | AC50 [3] 18.7 µM | AC50 [4] 9.34 µM | AC50 [5] 5.9 µM | AC50 [6] 14.8 µM | IC50 [7] 9.34 µM | viability [11, 23] 96.5% | viability [11, 25] 100% | viability [11, 27] 94.7% | viability [11, 30] 92.6% | viability [11, 31] 93.9% | viability [11, 33] 96.2% | viability [11, 34] 98.1% | viability [11, 35] 86.6% | viability [11, 37] 88.6% | viability [11, 38] 92.2% | viability [11, 39] 87.4% | viability [11, 42] 88.2% | viability [11, 43] 91.5% | viability [11, 45] 93.1% | viability [11, 46] 81.9% | viability [11, 47] 86.1% | viability [11, 50] 70.8% | viability [11, 51] 82.8%
2720: cell count [8, 16]
inactive: parasite load remaining [1] 25.6% | fold change [8, 14] 1.35 | plate-normalised HSF1 focus index [9] 1.19 | z-score [10, 18] -0.36 | viability [11, 20] 115% | viability [11, 21] 105% | viability [11, 22] 104% | viability [11, 24] 109% | viability [11, 26] 101% | viability [11, 28] 107% | viability [11, 29] 106% | viability [11, 32] 113% | viability [11, 36] 113% | viability [11, 40] 133% | viability [11, 41] 109% | viability [11, 44] 138% | viability [11, 48] 150% | viability [11, 49] 104%
3.28: SSMD [9]
2010: cell count [8, 17]
7170: cell count [9]
70.1%: viability [1]

CC1=C[C@@H]2[C@H]([C@@H](O)C[C@@]3(C)[C@H]2C[C@@H](C)[C@]3(O)C(=O)CO)[C@@]2(C)Cc3cnn(-c4ccccc4)c3C=C12
active: AC50 [2] 5.25 µM | AC50 [3] 3.72 µM | AC50 [4] 9.34 µM | AC50 [5] 7.42 µM | AC50 [6] 11.8 µM | IC50 [7] 16.6 µM

COc1cccc2cc(-c3nc(C4CCC(C(=O)O)CC4)n4ncnc(N)c34)[nH]c12 (configuration not stated)
-0.621: z-score [10, 19]
inactive: outcome [7] | fold change [8, 14] 0.965
3250: cell count [8, 16]
0.637: fold change [8, 15]
3360: cell count [8, 17]
active: AC50 [2] 5.9 µM | AC50 [3] 0.166 µM | AC50 [4] 3.72 µM | AC50 [5] 2.63 µM | AC50 [6] 1.18 µM | z-score [10, 18] 4.23

COc1c(OCCCN2CCOCC2)ccc2c3n(c(=NC(=O)c4cnc(N)nc4)nc12)CCN3
active: AC50 [2] 0.27 µM | AC50 [3] 0.102 µM | AC50 [4] 0.27 µM | AC50 [5] 0.0959 µM | AC50 [12] 0.0457 µM | AC50 [6] 0.191 µM | IC50 [7] 0.382 µM

Cc1cnc(NC(=O)Nc2cc(Br)c(C)cc2OC[C@@H]2CNCCO2)cn1
inactive: plate-normalised HSF1 focus index [9] 1.16 | viability [11, 20] 111% | viability [11, 21] 118% | viability [11, 28] 103% | viability [11, 29] 121% | viability [11, 30] 114% | viability [11, 31] 109% | viability [11, 32] 109% | viability [11, 33] 113% | viability [11, 34] 107% | viability [11, 35] 104% | viability [11, 36] 102% | viability [11, 37] 117% | viability [11, 39] 105%
6470: cell count [9]
active: AC50 [2] 8.33 µM | AC50 [13] 1.18 µM | AC50 [5] 8.33 µM | AC50 [6] 20.9 µM | viability [11, 22] 65.9% | viability [11, 23] 19.8% | viability [11, 24] 84.2% | viability [11, 25] 88.9% | viability [11, 26] 47.7% | viability [11, 27] 17.5% | viability [11, 38] 92.1% | viability [11, 40] 96% | viability [11, 41] 98% | viability [11, 42] 73.6% | viability [11, 43] 94.9% | viability [11, 44] 60.4% | viability [11, 45] 71.2% | viability [11, 46] 43% | viability [11, 47] 85.9% | viability [11, 48] 3.26% | viability [11, 49] 46.4% | viability [11, 50] 0.466% | viability [11, 51] 7.42%
3.14: SSMD [9]

CC[C@@]1([C@@H]2O[C@@H]([C@H]3O[C@@](O)(CO)[C@H](C)C[C@@H]3C)C[C@@H]2C)CC[C@H]([C@]2(C)CC[C@]3(C[C@H](O)[C@@H](C)[C@@H]([C@@H](C)[C@@H](OC)[C@H](C)C(=O)O)O3)O2)O1
active: AC50 [2] 0.0574 µM | AC50 [3] 0.144 µM | AC50 [4] 0.456 µM | AC50 [5] 0.456 µM | AC50 [6] 0.288 µM

CCOc1cc(/C=C2/C(=O)N(c3ccccc3)N=C2C)cc(Cl)c1OCC(=O)OC
6670: cell count [9]
inactive: outcome [2] | outcome [13] | outcome [5] | outcome [6] | outcome [7] | plate-normalised HSF1 focus index [9] 1.07
1.24: SSMD [9]

COc1ccc(-c2ccc3c(N4CCOCC4)nc(N4C[C@@H](C)O[C@@H](C)C4)nc3n2)cc1CO
6570: cell count [9]
-1.75: SSMD [9]
inactive: outcome [12] | plate-normalised HSF1 focus index [9] 0.909 | viability [11, 20] 118% | viability [11, 21] 122% | viability [11, 22] 105% | viability [11, 23] 112% | viability [11, 24] 113% | viability [11, 25] 119% | viability [11, 26] 109% | viability [11, 27] 108% | viability [11, 28] 112% | viability [11, 29] 120% | viability [11, 30] 104% | viability [11, 31] 107% | viability [11, 32] 120% | viability [11, 33] 117% | viability [11, 34] 103% | viability [11, 35] 104% | viability [11, 36] 122% | viability [11, 37] 125% | viability [11, 38] 100% | viability [11, 39] 109% | viability [11, 40] 121% | viability [11, 41] 127% | viability [11, 43] 106% | viability [11, 44] 120% | viability [11, 45] 124% | viability [11, 48] 133% | viability [11, 49] 106%
active: AC50 [2] 3.72 µM | AC50 [3] 0.332 µM | AC50 [4] 4.17 µM | AC50 [5] 1.05 µM | AC50 [6] 1.05 µM | viability [11, 42] 95.5% | viability [11, 46] 78.8% | viability [11, 47] 91.3% | viability [11, 50] 48% | viability [11, 51] 99.4%
